The subject of one assay is Klebsiella pneumoniae. Conditions: Concentration 32 ug.mL-1;; ASSAY_TEST Inhibition of Bacterial Growth; detection method Absorption (OD600); MEDIA CAMHB; plate type 384well; NBS; CORNING #3640; time 18 hr.
In another assay the test system is Candida albicans. Conditions: Concentration 32 ug.mL-1; ASSAY_TEST Inhibition of Fungal Growth; detection method Absorption (OD530).
The test system of a further assay is Cryptococcus neoformans. Particulars: Concentration 32 ug.mL-1; ASSAY_TEST Inhibition of Fungal Growth; detection method Resazurin; Absorption (OD600-OD570); plate type 384well; NBS; CORNING #3640. In general terms: The colour change of resazurin is a common sign of viable cells or microbes.

Broadly, the Inhibition is the drop in the measured response relative to a control, in per cent.

Entries with a potency or affinity are not part of this list.

For the compound `CCOC(=O)c1ccccc1NC(=O)CSc1nnc2ccc(C(=O)Nc3cccc(F)c3)cn12`, the Inhibition was 3.32% in the assay on Klebsiella pneumoniae, 0.61% with Candida albicans and -6.96% in the assay with Cryptococcus neoformans.
The like results for `CCCCOc1ccc(-c2cc3c4nnc(SCC(=O)Nc5ccc(F)cc5)n4ccn3n2)cc1` were, in that order, 3.87%, -1.37% and -16.65%.
Taken in the same sequence, the figures for `CC(C)c1nnc2c(=O)n(CC(=O)Nc3ccc4c(c3)OCO4)c3ccccc3n12` were 6.48%, 6.2% and -25.4%.
Taken in the same sequence, the figures for `COc1ccc(-c2nc(CSc3nc4ccccc4n4c(C(C)C)nnc34)c(C)o2)cc1` were 4.67%, 2.32% and -16.11%.
As to `Cc1cc2nn(CC(=O)Nc3cc(F)cc(F)c3)c(=O)n2c(Nc2ccc(F)c(C)c2)n1`, the Inhibition in the assay with Klebsiella pneumoniae is reported as 18.09%; with Candida albicans it was 3.34%; in the assay with Cryptococcus neoformans, -11.58%.
On to `COc1cccc(CN(c2ccc(Cl)cc2)S(=O)(=O)c2ccc3nncn3c2)c1`, for which the Inhibition with Klebsiella pneumoniae is listed as 6.15%; in the assay on Candida albicans it was 2.49%; with Cryptococcus neoformans it was -6.94%.
With `COc1ccc(CNC(=O)CSc2nnc3c4cc(-c5ccccc5)nn4ccn23)cc1`, the Inhibition is 15.76% with Klebsiella pneumoniae, 0.38% in the assay with Candida albicans and -28.39% in the assay with Cryptococcus neoformans.
`CCCCOc1ccc(-c2cc3c4nnc(SCC(=O)Nc5cc(C)ccc5C)n4ccn3n2)cc1`: the Inhibition is -2.43% in the assay on Klebsiella pneumoniae, 5.83% in the assay with Candida albicans and -10.24% in the assay on Cryptococcus neoformans.
The like results for `COc1ccc(NC(=O)Cn2nc3c4cc(-c5ccc(C)c(C)c5)nn4ccn3c2=O)cc1Cl` were, in that order, 8.4%, 6.09% and -7.3%.
Taken in the same sequence, the figures for `O=C(Cn1nc2c(SCc3ccc(Cl)cc3)nccn2c1=O)N1CCN(c2ccccc2)CC1` were 2.24%, 4.87% and -2.91%.

These data come from ChEMBL document CHEMBL4513146, “CO-ADD screening of Karazin Kharkiv National University (Ukraine) compounds”.
